Measured values published in PubChem BioAssay.
Activity calls are given as the source filed them. The rule behind the calls is not given here.

The compounds below were run on Aerobactin synthetase IucA (Klebsiella pneumoniae hvKP1) (assay: Biochemical IucA enzyme inhibition primary screen of the Spectrum library (AID 1346200;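 note: 100% = wells without compound and 0% = wells lacking enzyme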)). Settings: malachite green pyrophosphate, A620, at 8 µM, hits give low values.

Structure (SMILES)	activity remaining
CC[C@H]1OC(=O)C[C@@H](O)[C@H](C)[C@@H](O[C@@H]2O[C@H](C)[C@@H](O[C@H]3C[C@@](C)(O)[C@@H](O)[C@H](C)O3)[C@H](N(C)C)[C@H]2O)[C@@H](CC=O)C[C@@H](C)C(=O)/C=C/C(C)=C/[C@@H]1CO[C@@H]1O[C@H](C)[C@@H](O)[C@@H](OC)[C@H]1OC	112% (inactive)
O=C1C(=O)c2ccccc2C(O)=C1C1CCC(c2ccc(Cl)cc2)CC1 (stereo not given)	101% (inactive)
CCCc1c(OCCCCc2nn[nH]n2)ccc(C(C)=O)c1O	112% (inactive)
CCCCN(CCCC)CCCOC(=O)c1ccc(N)cc1	90% (inactive)
NC(N)=N/N=C\c1c(Cl)cccc1Cl	97% (inactive)
Oc1c(I)cc(Cl)c2cccnc12	126% (inactive)
C=C1C(=O)O[C@@H]2C3OC3(C)CC/C=C(\C)CC[C@@H]12 (stereo not given in full)	105% (inactive)
Cc1cc(C(C)(C)CC(C)(C)C)ccc1OCCOCC[N+](C)(C)Cc1ccccc1	118% (inactive)
O=c1c2ccccc2oc2ccccc12	117% (inactive)
CCCC(=O)Nc1ncnc2c1ncn2C1O[C@@H]2COP(=O)(O)O[C@H]2[C@H]1OC(=O)CCC (stereo not given in full)	107% (inactive)
CC(C)Cc1ccc(C(C)C(=O)O)cc1 (stereo not given)	90.9% (inactive)
O=c1cc(-c2cc(O)c(O)c(O)c2)oc2cc(O)cc(O)c12	101% (inactive)
COc1ccc(OC)c(C(O)CNC(=O)CN)c1 (stereo not given)	99.4% (inactive)
COc1ccc2cc([C@H](C)CO)ccc2c1	118% (inactive)
COc1cc(O)c(C)c(O)c1	112% (inactive)
